Source: PubChem BioAssay AID1159580 (chemical genetic matrix, 2015)
About 2,000 (36%) of roughly 5,500 compounds were called active. About 18% were inconclusive and are not listed. Rule as the data show it: active = normalized growth mostly below about 0.91 (no sharp cut-off); inconclusive = no clear call, values can overlap the other calls; inactive = mostly above about 0.92. The list shows a part of the results.

Experiment: chemical genetic growth profiling, strain panel (AID 1159580);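 also: tested at 20 µM; growth read once vehicle control cultures reached saturation at 30 °C; 1 = growth at the plate median or of vehicle wells; lower values mean less growth of the strain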
Settings: S. cerevisiae deletion strains, growth OD

Measured: normalized growth

NC(N)=NN=Cc1c(Cl)cccc1Cl
inactive: locus YAL040C, strain CLN3, active compounds read low 0.994 | locus YCL061C, strain MRC1 (second series), active compounds read low 0.999 | locus YDR363W, strain ESC2, active compounds read low 1.01 | locus YER002W, strain NOP16, active compounds read low 1.01 | locus YJR075W, strain HOC1, active compounds read low 1.01 | locus YMR263W, strain SAP30, active compounds read low 1 | locus YMR307W, strain GAS1, active compounds read low 1.01 | locus YNL153C, strain GIM3, active compounds read low 0.999 | locus YNL175C, strain NOP13, active compounds read low 1.02 | locus YNL197C, strain WHI3, active compounds read low 1 | locus YNL224C, strain SQS1, active compounds read low 1.01 | locus YOR083W, strain WHI5 (second series), active compounds read low 1.01
